Data as given in the supplement of paper PMC11219838.
A number with no mark means an inactive call.

Tested on: Caenorhabditis elegans L1 (N2)
Experiment: survival and reproduction score of C. elegans L1 (0: 0-10 living worms, 1: 11-20, 2: 21-50, 3: >50, 4: overgrown) (score 0-4); higher = more worms, less nematicidal, active = 1 or less; extreme values may be limits of the assay
Settings: 60 µM; 6 days; temperature: 20 °C
In short: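 Compound was pinned to a final 60 µM (0.6% v/v DMSO) into 96-well wells, each holding about 20 synchronized C. elegans N2 L1s and E. coli HB101 in liquid NGM. After 6 days of shaking at 200 rpm and 20 °C in sealed plates, the worms in each well were examined. The ordinal readout of survival and reproduction, based on living worms per well, was assessed under a dissection microscope. On this scale 0 meant 0–10 worms and 4 meant overgrown, starved wells, and two biological replicates were averaged.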

SMILES | survival and reproduction score
O=C(Nc1ccc(-c2noc(-c3ccc(Cl)cc3)n2)cc1)c1ccco1 | 0 (active)
CCCc1ccc(-c2nc(-c3cccnc3)no2)cc1 | 0 (active)
Cc1ccc(-c2nc(-c3ccc(Br)cc3)no2)cc1 | 4
Clc1ccc(-c2noc(-c3ccncc3)n2)cc1 | 3.5
COc1ccc(CCC(=O)Nc2ccc(-c3noc(-c4ccc(F)cc4)n3)cc2)cc1 | 4
COc1ccc(CCC(=O)Nc2ccc(-c3noc(-c4ccccc4C)n3)cc2)cc1 | 4
O=C(CSc1nnc(-c2ccc(Cl)cc2)o1)Nc1ccc(F)cc1 | 4
Cc1ccc(-c2nnc(SCC(=O)Nc3ccc(Br)c(C)c3C)o2)cc1 | 4
Fc1ccc(OCc2nc(-c3ccc(Br)cc3)no2)cc1 | 3
Cn1c(SCc2nc(-c3cccs3)no2)nnc1-c1ccco1 | 4
Cc1ccc(OCc2nc(-c3ccncc3)no2)cc1C | 4
CCOc1ccccc1-c1nnc(SCc2ccc(C(=O)OC)o2)o1 | 4
CCOc1nc(-c2ccccc2)ccc1-c1noc(-c2ccccc2F)n1 | 4
O=C(CSc1nnc(-c2ccccc2)o1)Nc1ccc(Br)cc1F | 4
COc1nc(-c2ccc(Cl)cc2)ccc1-c1noc(C)n1 | 4
CCc1ccc(OCc2nc(-c3cccnc3)no2)cc1 | 4
CC(=O)Nc1ccc(C(=O)CSc2nnc(-c3cccc(Br)c3)o2)cc1 | 4
Brc1ccc(-c2noc(-c3cccs3)n2)cc1 | 0 (active)
COc1ccccc1OCc1nc(-c2cccc(Br)c2)no1 | 4
COc1ccc(-c2nnc(SCc3cccc(C#N)c3)o2)cc1 | 4
Clc1ccc(OCc2nc(-c3ccccc3)no2)c(Br)c1 | 1 (active)
O=C(CSc1nnc(-c2ccccc2)o1)Nc1ccc(F)cc1F | 4
COc1ccccc1CC(=O)Nc1ccc(-c2noc(-c3ccc(Cl)cc3)n2)cc1 | 4
Cc1ncc2c(c1-c1noc(-c3ccccc3)n1)CCC2 | 4
Cc1ccccc1-c1noc(COc2ccc(Cl)cc2Cl)n1 | 4
CC(C)C(=O)Nc1ccccc1-c1nc(-c2ccccn2)no1 | 4

SMILES | survival and reproduction score
COc1cccc(-c2noc(CSc3ccccc3)n2)c1 | 4
Cc1ccc(OCc2nc(-c3ccccc3Cl)no2)c(C)c1 | 4
c1ccc(-c2nnc(SCc3cccnc3)o2)cc1 | 4
COc1nc(-c2ccc(C)cc2)ccc1-c1noc(-c2ccc(F)cc2)n1 | 4
O=C(Nc1cccc(-c2noc(COc3ccccc3)n2)c1)c1cccs1 | 4
COc1ccc(Cl)cc1-c1noc(COc2ccccc2)n1 | 4
O=C(Nc1ccccc1-c1nc(-c2cccnc2)no1)c1ccc(Cl)cc1 | 4
Cc1ccc(-c2nnc(SCC(=O)Nc3c(C)cc(C)cc3C)o2)cc1 | 4
Cc1cccc(-c2noc(COc3ccc(Br)cc3)n2)c1 | 4
Cc1ccc(-c2noc(COc3cc(C)ccc3C)n2)cc1 | 4
Cc1ccc(NC(=O)CSc2nnc(-c3ccccc3)o2)cc1F | 4
COc1ccccc1-c1nnc(SCc2ccc(C#N)cc2)o1 | 4
COc1cccc(-c2noc(COc3ccccc3Cl)n2)c1 | 4
Clc1ccc(-c2noc(-c3cccnc3)n2)cc1 | 0 (active)
Cc1ccc(-c2nnc(SCC(=O)Nc3cc(C)ccc3C)o2)cc1 | 4
CCOc1ccc(NC(=O)CSc2nnc(-c3ccncc3)o2)cc1 | 4
c1ccc(CSc2nnc(-c3cccnc3)o2)cc1 | 4
COc1cccc(NC(=O)CSc2nnc(-c3ccc(Br)cc3)o2)c1 | 4
COc1ccc(-c2nnc(SCC(=O)Nc3ccc(Br)cc3C)o2)cc1 | 4
Cc1cccc(-c2noc(-c3ccccc3F)n2)c1 | 4
COc1cccc(-c2nnc(SCC(=O)Nc3cccc(C(F)(F)F)c3)o2)c1 | 4
Cc1cc(C)cc(-c2nc(-c3ccc(Cl)cc3)no2)c1 | 4
Brc1ccc(-c2noc(-c3cccs3)n2)o1 | 0 (active)
Cc1ccccc1-c1noc(-c2ccc(F)cc2)n1 | 4
O=C(Nc1ccccc1-c1nc(-c2cccnc2)no1)c1ccccc1Cl | 4
Cc1ccc(-c2nnc(SCc3ccccc3C#N)o2)cc1 | 4

SMILES | survival and reproduction score
Clc1ccccc1-c1noc(-c2ccncc2)n1 | 4
N#Cc1cccc(CSc2nnc(-c3ccncc3)o2)c1 | 4
COc1ccc(-c2nnc(SCC(=O)Nc3ccc(Cl)cc3C)o2)cc1 | 4
Clc1ccc(-c2nc(-c3ccc4c(c3)OCO4)no2)cc1 | 4
CC(C)(C)c1ccc(-c2noc(COc3ccccc3)n2)cc1 | 4
CCCC(=O)Nc1ccccc1-c1nc(-c2ccccn2)no1 | 4
FC(F)(F)c1cccc(-c2noc(-c3cccnc3)n2)c1 | 1 (active)
COc1ccc(Cl)cc1NC(=O)CSc1nnc(-c2ccncc2)o1 | 4
CC(C)(C)c1ccc(OCc2nc(-c3ccccc3)no2)cc1 | 4
CCCc1ccc(-c2nc(-c3ccc(F)cc3)no2)cc1 | 1.5
Clc1ccc(OCc2nc(-c3ccccc3)no2)c(Cl)c1 | 0 (active)
COc1ccccc1-c1nnc(SCC(=O)Nc2nc(C)cs2)o1 | 4
Cc1cnnn1-c1ccc(-c2nc(-c3ccc(Cl)cc3)no2)cc1 | 4
Cc1cc(Br)ccc1OCc1nc(-c2ccccn2)no1 | 4
COc1cccc(-c2nc(-c3ccccc3)no2)c1 | 1.5
CCSc1nnc(-c2ccc(Cl)cc2Cl)o1 | 0 (active)
O=C(CSc1nnc(-c2ccccc2Cl)o1)Nc1ccccn1 | 4
O=C(Nc1ccccc1-c1nc(-c2ccncc2)no1)c1cccc(Cl)c1 | 4
CCn1c(SCc2nnc(-c3ccccc3)o2)nnc1-c1ccco1 | 4
COc1ccccc1-c1nnc(SCC(=O)Nc2ccc(Br)cn2)o1 | 4
N#Cc1ccc(OCc2nc(-c3cccs3)no2)cc1 | 4
Cc1[nH]c2ccc(-c3nnc(SCC(=O)NCc4ccc(F)cc4)o3)cc2c1C | 4
COc1nc(-c2ccc(C)cc2)ccc1-c1noc(C)n1 | 4
CCCCCSc1nnc(-c2ccc(Cl)cc2Cl)o1 | 2
COc1ccccc1-c1nc(-c2ccc(Cl)cc2)no1 | 4
O=C(CSc1nnc(-c2ccccc2)o1)N1CCc2ccccc21 | 4

SMILES | survival and reproduction score
COC(=O)c1ccc(NC(=O)CSc2nnc(-c3ccc(Cl)cc3Cl)o2)cc1 | 4
COc1cccc(-c2nc(-c3ccc(F)cc3)no2)c1 | 4
Cc1cc(NC(=O)CSc2nnc(-c3ccc(Cl)cc3Cl)o2)no1 | 4
COc1ccc(Cl)cc1-c1noc(-c2ccccc2)n1 | 1 (active)
Cc1nnc(CSc2nnc(-c3ccc(Cl)cc3)o2)o1 | 4
CCOc1nc(C)ccc1-c1noc(-c2ccccc2F)n1 | 4
CN(C(=O)CSc1nnc(-c2ccccc2)o1)c1ccccc1 | 4
Cc1ccc(C)c(-c2nc(-c3cccnc3)no2)c1 | 0 (active)
COc1ccc(-c2nnc(SCc3ccccc3)o2)cc1 | 4
COc1ccc(NC(=O)c2ccccc2-c2nc(-c3ccccc3C)no2)cc1 | 4
COc1ccccc1-c1nnc(SCC(=O)OCc2ccccc2)o1 | 4
CC(C)(C)c1ccc(OCc2nc(-c3ccncc3)no2)c(Br)c1 | 4
Clc1ccc(-c2noc(-c3ccccc3Br)n2)cc1 | 3
CCCCCOC(=O)CSc1nnc(-c2ccc(Cl)cc2Cl)o1 | 4
COc1ccc(CC(=O)Nc2ccc(-c3noc(-c4ccccc4Br)n3)cc2)cc1 | 4
COc1cccc(-c2noc(COc3ccc4ccccc4c3)n2)c1 | 4
COc1ccc(C(=O)CSc2nnc(-c3cccc(Br)c3)o2)cc1 | 4
COc1ccccc1-c1noc(-c2ccccc2C)n1 | 4
c1ccc(-c2nc(C3CCCCC3)no2)cc1 | 0 (active)
Cn1cc(C(=O)CSc2nnc(-c3ccccc3)o2)c2ccccc21 | 0 (active)
Cc1ccc(NC(=O)CSc2nnc(-c3ccco3)o2)cc1Cl | 4
Brc1ccc(-c2nc(-c3ccc4c(c3)OCO4)no2)cc1 | 4
CCOC(=O)c1c(NC(=O)CSc2nnc(-c3ccc(Cl)cc3)o2)sc(C)c1C | 4
